Our source for the slope difference, toxicity enhancement factor and viability values is PubChem BioAssay AID741 (SRMLSC, 2007).

Molecules are shown by their SMILES. Results filed as inconclusive are left out. Calls of active or inactive are those of the source. Rule as the data show it: active = toxicity enhancement factor above about 0.054; inconclusive = between about 0.00067 and that limit; inactive = weaker than that.

A word on the viability: it is the share of living cells, or the viability signal relative to a control.

This experiment in a line: MRP-overexpressing cell chemosensitization – dose response (AID 741). Particulars: MRP-overexpressing cells, viability with/without cytotoxic drug; slope difference: measured here: slope difference tox minus reversal, stronger effect = higher value; toxicity enhancement factor: stronger effect = higher value; viability: measured here: viability series, compound alone, at 10 µM, stronger effect = lower value.

In the case of `O[C@H]1[C@H](O)[C@@H](O)CN2CC[C@H](O)[C@H]12`, the slope difference was -0.39, the toxicity enhancement factor is -0.0036 (inactive) and the viability came to 98.5%.

On to `O=C1CCCC2C3CCCN4CCCC(CN12)C34` (stereo unspecified), for which the slope difference is -0.494, the toxicity enhancement factor is -0.0048 (inactive) and the viability amounted to 94.7%.
